Sampled rows, rich in hits. Any-hit rate of the full collection: about 21%.
HCV inhibitor – qHTS Assay for Inhibitors of Hepatitis C Virus (HCV); Huh7.5.1 HCVcc-Cre infection, luciferase reporter, 44 h; Potency, µM (doses to about 41.8 µM), without a hit: top-dose activity change, negative = inhibition, actives largely listed as inhibitors; hit rate 3.4% among 340,000; AID 651820, 2012; note: potency is the fitted concentration of half-maximal effect; % is set by controls: 0 for no effect and ±100 for the full control effect
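A cell-based infection assay in which seeded cells (1,000 per well) receive test compound after 4 h, are inoculated with HCVcc-Cre at approximately 0.5 moi, and are incubated 44 h before luminescence detection.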
Shiga inhibitor – A qHTS for Small Molecule Inhibitors of Shiga Toxin; Vero cells, Shiga toxin protein synthesis inhibition reporter; inhibition, % at 38.7 µM; hit rate 9.2% among 290,000; in the data active = inhibition mostly above about 28%, no sharp cut-off; inactive = mostly below about 43%; note: 0% is about no effect
Pf growth 96h – Primary qHTS for delayed death inhibitors of the malarial parasite plastid, 96 hour incubation; P. falciparum luciferase reporter growth, 96 h; Potency, µM (doses to about 28.7 µM), for the others: at the highest dose activity change, negative = inhibition, hits mostly inhibitors; hit rate 6.9% among 320,000; AID 504834, 2011; note: potency is the fitted concentration of half-maximal effect; % is set by controls: 0 for no effect and ±100 for the full control effect
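P. falciparum expressing integrated firefly luciferase, in erythrocytes at 2% hematocrit, 0.05% parasitemia, incubated with compounds 96 h at 37 C, 5% CO2. Growth inhibition read as loss of luminescence; two-generation exposure targets delayed-death apicoplast inhibitors.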
Cycloheximide cs – Cycloheximide Counterscreen for Small Molecule Inhibitors of Shiga Toxin; cell reporter, cycloheximide protein synthesis inhibition counterscreen; max response, %; hit rate 12% among 300,000; in the data active = max response mostly above about 13%, no sharp cut-off; inactive = mostly below about 14%; note: read at 38.3 µM for the half of the compounds with a filed dose; 0% is about no effect
HCMV antiviral – qHTS Assay for inhibitors of the human cytomegalovirus (HCMV). hit rate 4.5% among 410,000. activity change, negative = inhibition, % at 57.5 µM. HFF cells, HCMV-luciferase reporter, 72 h; hits give low values. AID 1259415, 2018; in the data active = activity change below about -60%; inconclusive = no clear call, values can overlap the other calls; inactive = above about -39%; note: % is set by controls: 0 for no effect and ±100 for the full control effect
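Steps: HFFs plated, 16 h 37C; compounds added; HCMV-luciferase added to MOI 1 PFU/cell; 72 h 37C; OneGlo reagent, 5 min room temperature; luminescence read, normalized to controls.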
Pf growth 48h – Primary qHTS for delayed death inhibitors of the malarial parasite plastid, 48 hour incubation; P. falciparum luciferase growth in erythrocytes, 48 h; Potency, µM (titrated, usually from 28.7 µM), without a hit: at the highest dose activity change, negative = inhibition, usual class: inhibitors; hit rate 5.9% among 310,000; AID 504832, 2011; note: potency is the fitted concentration of half-maximal effect; % is set by controls: 0 for no effect and ±100 for the full control effect
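In quantitative HTS format, infected erythrocytes bearing luciferase-reporter parasites were treated for a single generation at 37 C. Luminescence after adding detection reagent served as the growth measure.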
An asterisk follows results filed as active; i = inactive; ? = inconclusive; · = no result given; + = active, no number; [ ] = another dose, or the depositor's remark. Unless noted, calls come from the whole dose curve; as a rule, active = well fitted inhibition curve with a large enough effect; inconclusive = small, poorly fitted or top-dose-only effect, or another doubt; inactive = no such curve, though single readings can be large or run the other way.

SMILES	HCV inhibitor	Shiga inhibitor	Pf growth 96h	Cycloheximide cs	HCMV antiviral	Pf growth 48h
COc1ccccc1N1CCN(C(=O)CC2NC3CCCCC3NC2=O)CC1 (stereo not given)	·	-18.4	63.8%	-3.1	·	41.1%
COC(=O)[C@@]12CCCCN1[C@H](c1ccc(-c3cccc(Cl)c3)c(OC)c1)[C@@H]1C(=O)N(C)C(=O)[C@@H]12	?	·	7.38µM*	·	11.4	9.28µM*
O=C(c1cccs1)N1CCCc2cc(NS(=O)(=O)c3ccc(F)cc3F)ccc21	·	·	·	·	2.5	·
Cc1cccc(NC(=O)Nc2nnc(N(C)C3CCCCC3)s2)c1C	·	·	·	·	5.6	·
COc1ccc(C(c2nnnn2CC2CCCO2)N2CCN(c3ccc(F)cc3)CC2)cc1 (stereo not given)	1.9%	-10.8	8.28µM*	-7.3	-23.0	?
Cc1ccc(NC(=O)Nc2ccc(Cl)cc2)c(Br)c1	?	+	0.0%	28.2*	-17.3	36.7%
O=C(CS)Nc1ccc2ccccc2c1	?	48.9	4.7%	15.3	62.7	2.3%
CC(=O)N1N=C(c2ccc(C)o2)CC1c1ccc(Br)cc1 (stereo not given)	-15.4%	87.1*	56.2%	42.6*	43.7	41.4%
CC(=O)N1CCN(c2csc3ccc(Br)cc3c2=O)CC1	·	·	·	·	20.8	·
CCCC(=O)N1CCN(c2ccc([N+](=O)[O-])c(NC(C)c3ccccc3)c2)CC1 (stereo not given)	9.5%	-19.8	9.28µM*	-5.8	?	11.7µM*
CCCCCn1c(=O)[nH]c2cc(C(=O)N3CCN(c4cc(Cl)ccc4C)CC3)ccc2c1=O	·	·	·	·	-9.5	·
COc1ccnc(Oc2ccccc2)c1C(=O)N/C=N/OCc1ccccc1	-4.0%	15.5	-2.4%	-3.2	-17.3	8.1%
C/C(=N\NC(=O)c1ccccn1)C12CC3CC(CC(C3)C1)C2	2.6%	53.7*	208.1%	31.2*	-21.0	46.1%
Cc1ccc(CCNC(=O)c2ccc(CSCc3ccccc3Cl)o2)cc1	·	·	·	·	0.0	·
CC1Cc2nc(SCC(=O)N3CCCc4ccccc43)n(C)c(=O)c2S1 (stereo not given)	11.2µM*	-2.9	?	-3.0	0.1	?
CCOC(=O)c1c(C)oc2c1c(C(c1ccncc1)N1CCOCC1)c(O)c1ccccc12 (stereo not given)	12.6µM*	100.2*	-1.4%	50.7*	127.4	?
CCOc1ccc(NC(=O)c2cccnc2Cl)c([N+](=O)[O-])c1	-15.4%	-4.7	-8.0%	26.3	-4.0	11.4%
O=C(/C=C/c1ccccc1)Nc1cccc(C(=O)N2CCCC2)c1	?	·	·	·	23.1	·
O=C(c1cccnc1)N1CCN(C/C=C/c2ccccc2)CC1	-2.7%	-18.3	32.6%	16.8	25.6	12.7%
CCN(CC(=O)Nc1ccc2c(c1)OCCO2)C(=O)/C=C/c1cccc(OC)c1OC	?	·	66.8%	·	7.1	44.4%
CCOc1ccc(NC(=O)C(Cc2ccccc2)N2C(=O)c3cccc4cccc(c34)C2=O)cc1 (stereo not given)	?	-6.0	?	-2.9	-99.2*	?
CCOc1ccc(CC(=O)Nc2sc(Cc3ccccc3)cc2C(N)=O)cc1OCC	17.9%	-6.8	11.7µM*	4.6	-9.0	·
CCOC(=O)C1(Cc2cccc(OC)c2)CCCN(C(=O)CNC(C)=O)C1 (stereo not given)	9.0%	·	-6.3%	38.5*	124.7	0.7%
C[C@H]1[C@@H](NS(=O)(=O)c2ccc([N+](=O)[O-])cc2[N+](=O)[O-])CC[C@@]23CCCN2C(=O)CCC[C@@H]13	·	·	·	·	12.1	·
CC(C)n1c(C(O)c2ccc3c(c2)OCO3)nc2ccccc21 (stereo not given)	-6.2%	-29.4	-10.1%	-2.5	-38.7	9.28µM*
SMILES	HCV inhibitor	Shiga inhibitor	Pf growth 96h	Cycloheximide cs	HCMV antiviral	Pf growth 48h
Cc1csc(NC(=O)CN2C(=O)COc3ccc(Cl)cc32)n1	10.1%	·	6.1%	·	?	-9.3%
COc1ccc(N2CCN(C(=O)NCc3ccc(OC)c(Cl)c3)CC2)cc1	7.4%	-4.2	15.2%	1.4	?	?
O=C(Nc1ccc(N2CCCC2)cc1)c1cccc(Cl)c1Cl	?	71.0*	?	24.5*	-80.3*	33.0%
CC1CCc2nc(NC(=O)C3CC3)sc2C1 (stereo not given)	8.2%	82.5*	·	50.6*	81.1	113.1%
c1ccc(-c2cncnc2)nc1	7.6%	·	45.8%	·	-19.0	6.0%
Cc1ccc(-c2[nH]ncc2C(=O)c2cccc(F)c2)c(O)c1	?	28.3	?	8.5*	-74.6*	?
N#Cc1c(N(CC(=O)O)CC(=O)O)sc(C(=O)O)c1CC(=O)O	·	·	-13.0%	·	·	-1.1%
Cc1cccc(C(=O)c2cn[nH]c2-c2ccc(C)cc2O)c1	-24.6%	·	?	-1.6	22.7	-22.4%
CCC1CCCCN1C(=O)CCNC(=O)Cn1cnc2ccccc2c1=O (stereo not given)	6.8%	-0.6	22.6%	-1.4	-15.6	-1.8%
COc1ccccc1-c1nn2c(=O)cc(CN3CCN(S(=O)(=O)c4ccc(C)cc4)CC3)nc2s1	·	·	·	·	9.4	·
COC(=O)c1cn(CCOc2ccccc2F)c2ccccc12	?	71.0*	9.2%	40.4*	28.7	·
Brc1ccc(CSc2ncnc3nc[nH]c23)cc1	5.5%	17.6	-40.7%	15.9*	34.6	32.3%
Cc1ccc(S(=O)(=O)NC(=O)NC2CCCC2)cc1	·	·	4.8%	·	·	-5.5%
COc1ccc(S(=O)(=O)N(CC(=O)NC(C)c2ccccc2)c2ccc(C)cc2)cc1OC (stereo not given)	·	·	·	·	-88.4*	·
CC(C)CC(=O)c1c[nH]c(C(=O)O)c1	13.9%	17.6	-1.4%	-1.8	?	0.8%
COc1ccc2c(c1)O/C(=C\c1ccccc1C)C2=O	-22.9%	65.7*	22.6%	31.2*	-6.0	40.5%
C[C@H](CO)N1C[C@H](C)[C@@H](CN(C)C(=O)Nc2cccc(C(F)(F)F)c2)OCc2cn(nn2)CCCC1=O	·	·	·	·	-7.8	·
COc1ccc(-c2noc(C3CCCN(C(=O)c4ccccc4OC)C3)n2)cc1OC (stereo not given)	-21.4%	28.7	?	23.0*	38.5	?
CC(=NNC(=O)c1ccncc1)c1ccccc1O	4.47µM*	·	·	·	-98.4*	·
CC(=O)Nc1cccc(-c2ccnc3c2CC(C)(C(=O)Nc2ccc4c(c2)OCO4)O3)c1 (stereo not given)	·	·	·	·	-79.0*	·
CCOC(=O)c1c(C)oc2ncnc(N3CCN(c4ccccc4)CC3)c12	·	·	·	·	-23.7	·

Screening data: PubChem BioAssay, National Center for Advancing Translational Sciences (NCATS)
